Assay results from PubChem BioAssay (Tox21).
Activity calls are given as the source filed them. Unless noted, calls follow the shape of the dose curve; as a rule, active = well fitted curve in the direction sought with a large enough effect in the repeat runs; inconclusive = weak or mixed curves; inactive = no such curve, though single readings can be large; an effect the other way counts as inactive or inconclusive.

What was measured:
[1] = qHTS assay to identify small molecule antagonists of the glucocorticoid receptor (GR) signaling pathway - cell viability counter screen (AID 720693); details: GR-bla HeLa viability, CellTiter-Glo luminescence, 18 h, with 5 nM dexamethasone present; series mostly up to 58.5 µM; also: nearly all actives have a fitted effect of over 55% in size
[2] = qHTS assay for identifying genotoxic compounds that show differential cytotoxicity against isogenic chicken DT40 cell lines with known DNA damage response pathways - Rad54/Ku70 mutant cell line (AID 743015); details: DT40 Rad54/Ku70 mutant viability, CellTiter-Glo, 40 h; series mostly up to 66.8 µM; also: nearly all actives have a fitted effect of over 60% in size; also: potency is read from the fitted curve at half-maximal effect
[3] = qHTS assay to identify small molecule antagonists of the androgen receptor (AR) signaling pathway using the MDA cell line - cell viability counter screen (AID 743041; also: nearly all actives have a fitted effect of over 45% in size); details: MDA-kb2 viability, CellTiter-Fluor, 16 h, cells co-treated with R1881 androgen agonist; series mostly up to 70.3 µM
Summary of the method: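 Compound exposure lasted 16 h at 37C in MDA-kb2 AR-luc cells stimulated with R1881. Protease-based CellTiter-Fluor reagent was applied for the final 30 min and fluorescence measured.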

[4] = qHTS assay to identify small molecule antagonists of the thyroid receptor (TR) signaling pathway - cell viability counter screen (AID 743064); details: GH3.TRE-Luc viability, CellTiter-Fluor, 24 h; series mostly up to 70.3 µM; also: nearly all actives have a fitted effect of over 50% in size; also: potency is read from the fitted curve at half-maximal effect
Summary of the method: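 GH3.TRE-Luc cells, 4 h pre-plating; cpd + T3 1 nM final; 37 °C 23.5 h; CellTiter-Fluor 30 min; fluorescence read.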

[5] = tested on: thyroid hormone receptor (rat, GH3 cells); assay: qHTS assay to identify small molecule agonists of the thyroid receptor (TR) signaling pathway (AID 743066; calls by dose curve); details: GH3.TRE-Luc cells, TR agonist luciferase, 24 h; series mostly up to 83.9 µM
[6] = qHTS assay to identify small molecule antagonists of the estrogen receptor alpha (ER-alpha) signaling pathway - cell viability counter screen (AID 743074; calls by dose curve; also: nearly all actives have a fitted effect of over 45% in size); details: ERalpha-bla HEK293 viability, CellTiter-Glo luminescence, 18 h; series mostly up to 69.4 µM
[7] = biological target: Estrogen receptor (Homo sapiens) (UniProt P03372); assay: qHTS assay to identify small molecule agonists of the estrogen receptor alpha (ER-alpha) signaling pathway (AID 743075; calls by dose curve); details: HEK293 ER-alpha-UAS-bla, beta-lactamase FRET ratio, 18 h; series mostly up to 70.1 µM
[8] = biological target: Estrogen receptor (Homo sapiens) (UniProt P03372); assay: qHTS assay to identify small molecule agonists of the estrogen receptor alpha (ER-alpha) signaling pathway using the BG1 cell line (AID 743079); details: BG1Luc4E2 cells, ERE-luciferase agonist, 22 h; series mostly up to 70.3 µM; also: nearly all actives have a fitted effect of over 20% in size; also: potency is read from the fitted curve at half-maximal effect
[9] = qHTS assay to identify small molecule antagonists of the estrogen receptor alpha (ER-alpha) signaling pathway using the BG1 cell line (AID 743080; calls by dose curve;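 also: BG1 cells stimulated with 17beta-estradiol alongside compound; nearly all actives have a fitted effect of over 25% in size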); details: BG1Luc4E2 ERE-luciferase antagonist mode, luminescence; series mostly up to 70.3 µM
Summary of the method: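 BG1-Luc-4E2 cells (endogenous full-length ER-alpha, stable 4×ERE-luciferase) were starved 5 days in phenol-red-free medium with 10% charcoal-stripped FBS, plated 24 h, then given compound plus 17beta-estradiol for 21.5 h at 37 C; ONE-Glo luminescence read after 30 min.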

[10] = qHTS assay to identify small molecule antagonists of the estrogen receptor alpha (ER-alpha) signaling pathway using the BG1 cell line - cell viability counter screen (AID 743081); details: BG1Luc4E2 viability, CellTiter-Fluor, 22 h; series mostly up to 70.3 µM;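 also: compound given together with 17beta-estradiol as the ER stimulus; nearly all actives have a fitted effect of over 45% in size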
[11] = biological target: Aromatase (Homo sapiens) (UniProt P11511); assay: qHTS assay to identify aromatase inhibitors (AID 743083); details: MCF-7 aro ERE, testosterone-driven ERE luciferase, 24 h; series mostly up to 70.3 µM; also: nearly all actives have a fitted effect of over 55% in size; also: potency is read from the fitted curve at half-maximal effect
[12] = qHTS assay for identifying genotoxic compounds that show differential cytotoxicity against isogenic chicken DT40 cell lines with known DNA damage response pathways - wild type cell line (AID 743012); details: DT40 wild type chicken cells viability, CellTiter-Glo, 40 h; series mostly up to 68.4 µM; also: nearly all actives have a fitted effect of over 60% in size; also: potency is read from the fitted curve at half-maximal effect
Summary of the method: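 Endpoint: CellTiter-Glo luminescence, 30 min RT. Cells: wild type DT40, 300/well. Exposure: compounds in DMSO, 40 h, 37 C/5% CO2, after ~0.5 h pre-incubation.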

[13] = qHTS assay to identify small molecule antagonists of the androgen receptor (AR) signaling pathway - cell viability counter screen (AID 743033; also: nearly all actives have a fitted effect of over 45% in size); details: AR-bla HEK293 viability, CellTiter-Glo luminescence, 16 h; series mostly up to 58.5 µM
[14] = biological target: Androgen receptor (Homo sapiens) (UniProt P10275); assay: qHTS assay to identify small molecule agonists of the androgen receptor (AR) signaling pathway (AID 743036; active = well fitted activation curve with a large enough effect in the signal ratio in the repeat runs, with a control signal flat, not every such curve was filed as active; inconclusive = weak or mixed curves, or effect the other way; inactive = no such curve, though single readings can be large or run the other way; the % refers to the signal ratio; also: potency is read from the fitted curve at half-maximal effect); details: HEK293 AR-UAS-bla GripTite, beta-lactamase FRET ratio, 16 h; series mostly up to 62.4 µM
Summary of the method: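 AR-bla HEK293 cells, 2,000/well; 4 h preincubation 37C/5% CO2; compound (DMSO) 16 h at 37C; LiveBLAzer B/G FRET substrate 2 h RT; fluorescence intensity read-out.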

[15] = biological target: Androgen receptor (Homo sapiens) (UniProt P10275); assay: qHTS assay to identify small molecule agonists of the androgen receptor (AR) signaling pathway using the MDA cell line (AID 743040; also: nearly all actives have a fitted effect of over 20% in size); details: MDA-kb2 AR-luc cells, MMTV luciferase, 16 h; series mostly up to 70.3 µM
Summary of the method: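 Testing was done with the MDA-kb2 AR-luc line, a human breast carcinoma stably transfected with MMTV-luciferase containing AR and GR response elements. Cells were exposed 16 h at 37C before ONE-Glo luminescence detection.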

[16] = biological target: Androgen receptor (Homo sapiens) (UniProt P10275); assay: qHTS assay to identify small molecule antagonists of the androgen receptor (AR) signaling pathway using the MDA cell line (AID 743042; also: nearly all actives have a fitted effect of over 55% in size); details: MDA-kb2 AR-luc, MMTV luciferase, R1881 antagonist, 16 h; series mostly up to 70.3 µM
Summary of the method: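 MDA-kb2 breast carcinoma cells carrying MMTV-luciferase (AR/GR responsive) were co-treated with compounds and the agonist R1881 for 16 h at 37C. Inhibition read as ONE-Glo luminescence; CellTiter-Fluor fluorescence measured in parallel for cytotoxicity.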

[17] = qHTS assay to identify small molecule antagonists of the thyroid receptor (TR) signaling pathway (AID 743065); details: GH3.TRE-Luc, T3-stimulated luciferase inhibition, 23.5 h; series mostly up to 70.3 µM; also: nearly all actives have a fitted effect of over 55% in size; also: potency is read from the fitted curve at half-maximal effect
Summary of the method: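 GH3.TRE-Luc rat pituitary cells (two TREs driving luciferase) were dosed with compound, then stimulated with 1 nM T3 (final) for 23.5 h at 37 C. ONE-Glo luminescence was the read-out, with CellTiter-Fluor fluorescence as the cytotoxicity counter-screen.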

[18] = biological target: Estrogen receptor (Homo sapiens) (UniProt P03372); assay: qHTS assay to identify small molecule antagonists of the estrogen receptor alpha (ER-alpha) signaling pathway (AID 743069; active = well fitted curve in the direction sought with a large enough effect in the signal ratio in the repeat runs, not every such curve was filed as active; inconclusive = weak or mixed curves, or effect the other way; inactive = no such curve, though single readings can be large or run the other way; the % refers to the signal ratio; also: potency is read from the fitted curve at half-maximal effect); details: HEK293 ER-alpha-UAS-bla, beta-lactamase ratio, antagonist mode; series mostly up to 69.4 µM
Summary of the method: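 In this cell-based reporter format, GripTite HEK293 cells harbouring ER-alpha-UAS-bla were grown overnight with 2% charcoal-stripped FBS, dosed with DMSO-dissolved compounds, then challenged with 17beta-estradiol. After 18 hr at 37C, beta-lactamase activity was detected by FRET fluorescence.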

[19] = qHTS assay for identifying genotoxic compounds that show differential cytotoxicity against isogenic chicken DT40 cell lines with known DNA damage response pathways - Rev3 mutant cell line (AID 743014); details: chicken DT40 Rev3-/- viability, CellTiter-Glo, 40 h; series mostly up to 68.4 µM; also: nearly all actives have a fitted effect of over 55% in size; also: potency is read from the fitted curve at half-maximal effect
[20] = biological target: Androgen receptor (Homo sapiens) (UniProt P10275); assay: qHTS assay to identify small molecule antagonists of the androgen receptor (AR) signaling pathway (AID 743035; active = well fitted inhibition curve with a large enough effect in the signal ratio in the repeat runs, not every such curve was filed as active; inconclusive = weak or mixed curves, or effect the other way; inactive = no such curve, though single readings can be large or run the other way; the % refers to the signal ratio; also: potency is read from the fitted curve at half-maximal effect); details: HEK293 AR-UAS-bla, R1881-stimulated, beta-lactamase FRET, 16 h; series mostly up to 58.5 µM
Summary of the method: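 R1881 agonist challenge of a HEK293 UAS-beta-lactamase AR reporter line in the presence of compound (16 h, 37C); signal taken as FRET fluorescence after 2 h with LiveBLAzer B/G substrate at room temperature.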

Measured: Potency

Chain of Aromatase (Homo sapiens) (P11511 whole entry, looked up): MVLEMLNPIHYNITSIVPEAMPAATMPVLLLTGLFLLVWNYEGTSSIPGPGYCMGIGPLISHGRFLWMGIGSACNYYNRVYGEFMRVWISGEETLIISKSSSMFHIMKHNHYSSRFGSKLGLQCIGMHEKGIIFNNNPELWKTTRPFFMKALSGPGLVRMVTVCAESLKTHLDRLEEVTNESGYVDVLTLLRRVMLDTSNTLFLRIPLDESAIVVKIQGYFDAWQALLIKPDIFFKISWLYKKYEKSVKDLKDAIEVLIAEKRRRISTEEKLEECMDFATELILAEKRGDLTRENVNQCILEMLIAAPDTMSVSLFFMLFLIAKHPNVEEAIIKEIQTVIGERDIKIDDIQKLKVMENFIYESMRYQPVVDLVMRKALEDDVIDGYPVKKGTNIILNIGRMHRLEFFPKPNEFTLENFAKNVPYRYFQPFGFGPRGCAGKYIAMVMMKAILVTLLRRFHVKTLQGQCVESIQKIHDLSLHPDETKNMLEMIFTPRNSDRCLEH
Chain of Androgen receptor (Homo sapiens) (P10275 whole entry, looked up): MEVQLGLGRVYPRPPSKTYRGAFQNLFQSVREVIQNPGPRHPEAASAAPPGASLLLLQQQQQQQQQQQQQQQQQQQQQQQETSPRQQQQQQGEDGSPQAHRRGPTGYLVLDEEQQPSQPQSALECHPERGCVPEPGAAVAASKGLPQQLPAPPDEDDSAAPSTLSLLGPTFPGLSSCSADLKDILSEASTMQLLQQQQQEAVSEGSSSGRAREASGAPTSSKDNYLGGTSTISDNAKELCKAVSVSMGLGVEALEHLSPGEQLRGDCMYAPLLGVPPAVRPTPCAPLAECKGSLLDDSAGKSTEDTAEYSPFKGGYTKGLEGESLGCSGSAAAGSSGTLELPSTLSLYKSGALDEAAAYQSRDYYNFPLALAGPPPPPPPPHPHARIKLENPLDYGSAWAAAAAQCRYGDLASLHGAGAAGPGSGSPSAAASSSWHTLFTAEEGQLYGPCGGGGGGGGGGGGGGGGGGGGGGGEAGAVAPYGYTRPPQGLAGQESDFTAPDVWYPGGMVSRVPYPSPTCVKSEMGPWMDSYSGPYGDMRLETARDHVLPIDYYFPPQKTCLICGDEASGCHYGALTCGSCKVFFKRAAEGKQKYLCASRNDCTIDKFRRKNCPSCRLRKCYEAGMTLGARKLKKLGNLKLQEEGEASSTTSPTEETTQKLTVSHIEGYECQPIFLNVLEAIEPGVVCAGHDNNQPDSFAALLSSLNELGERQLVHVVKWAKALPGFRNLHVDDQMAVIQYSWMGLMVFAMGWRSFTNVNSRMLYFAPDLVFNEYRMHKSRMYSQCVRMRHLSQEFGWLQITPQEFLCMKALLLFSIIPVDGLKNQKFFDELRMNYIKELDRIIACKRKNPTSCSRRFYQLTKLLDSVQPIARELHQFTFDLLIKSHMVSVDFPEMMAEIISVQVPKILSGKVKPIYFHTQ
Chain of Estrogen receptor (Homo sapiens) (P03372 whole entry, looked up): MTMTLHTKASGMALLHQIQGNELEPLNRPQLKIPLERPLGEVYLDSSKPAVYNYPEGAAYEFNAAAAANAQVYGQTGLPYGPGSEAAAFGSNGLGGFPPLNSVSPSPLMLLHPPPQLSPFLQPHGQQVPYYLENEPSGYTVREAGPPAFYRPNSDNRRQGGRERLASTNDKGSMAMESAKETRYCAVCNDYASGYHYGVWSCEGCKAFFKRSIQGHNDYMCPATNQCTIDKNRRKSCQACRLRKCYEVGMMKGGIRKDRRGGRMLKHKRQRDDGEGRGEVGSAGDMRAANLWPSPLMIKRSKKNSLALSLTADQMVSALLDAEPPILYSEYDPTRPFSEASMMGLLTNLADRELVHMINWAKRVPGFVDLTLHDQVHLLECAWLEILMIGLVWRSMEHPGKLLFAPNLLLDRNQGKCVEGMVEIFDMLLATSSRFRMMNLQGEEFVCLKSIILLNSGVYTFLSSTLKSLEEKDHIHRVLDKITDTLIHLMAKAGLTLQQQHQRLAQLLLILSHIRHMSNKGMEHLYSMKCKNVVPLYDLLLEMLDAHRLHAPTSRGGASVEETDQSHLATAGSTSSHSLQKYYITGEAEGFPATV

CCCCCCCCCCO[C@@H]1O[C@H](CO)[C@@H](O)[C@H](O)[C@H]1O
inactive: [1] | [3] | [4] | [5] | [6] | [7] | [8] | [9] | [10] | [11]
active: [2] 61.1 µM

COC(=O)C1=C(C)NC(COC(N)=O)=C(C(=O)OC(C)C)C1c1cccc(Cl)c1Cl (stereo unspecified)
active: [12] 23.7 µM | [2] 23.7 µM | [14] 10.7 µM | [4] 26.6 µM | [17] 16.8 µM | [11] 29.8 µM
inactive: [13] | [15] | [3] | [16] | [6] | [8] | [9]

CC(C)(O)c1ccc(CNC(=O)c2cccnc2Oc2ccc(F)cc2)cc1
inactive: [1] | [3] | [4] | [17] | [5] | [6] | [10]

c1cc(CCCc2ccncc2)ccn1
inactive: [1] | [13] | [3] | [4] | [17] | [5] | [18] | [6] | [7] | [8] | [9] | [10]
active: [11] 13.7 µM

COS(=O)(=O)C(F)(F)F
inactive: [1] | [2] | [4] | [17] | [5] | [18] | [6] | [7] | [8] | [9] | [10] | [11]

c1ccc(C(O[C@H]2CCCN(CCc3ccc4c(c3)OCO4)C2)c2ccccc2)cc1
inactive: [13] | [3] | [6] | [7] | [8] | [9] | [10]
active: [12] 23.7 µM | [19] 29.8 µM | [2] 29.8 µM | [4] 29.8 µM | [17] 26.6 µM

c1ccc(-c2ccccn2)nc1
inactive: [1] | [13] | [14] | [15] | [3] | [16] | [4] | [17] | [5] | [6] | [7] | [8] | [9] | [10] | [11]
active: [2] 24.3 µM

CC(=O)OC[C@H]1O[C@@H](n2ncc(=O)[nH]c2=O)[C@H](OC(C)=O)[C@@H]1OC(C)=O
inactive: [1] | [15] | [3] | [16] | [4] | [17] | [5] | [6] | [7] | [8] | [9] | [10] | [11]
active: [2] 1.06 µM | [20] 5.35 µM | [18] 2.68 µM [inconclusive]

COc1cc(Cl)c(OC)cc1N
inactive: [1] | [13] | [3] | [4] | [10] | [11]

O=C(c1ccc(F)cc1)C1CCN(CCn2c(=S)[nH]c3ccccc3c2=O)CC1
active: [12] 18.8 µM | [2] 6.68 µM
inactive: [13] | [15] | [3] | [16] | [4] | [17] | [5] | [6] | [10] | [11]

CCOC(=O)Cc1cccc2ccccc12
inactive: [1] | [2] | [13] | [3] | [4] | [17] | [5] | [6] | [7] | [8] | [9] | [10] | [11]

CCCCCCCCCCCCCCCCCCOS(=O)(=O)O
inactive: [2] | [13] | [3] | [5] | [6] | [7] | [8] | [9] | [10]
active: [17] 48.6 µM

Nc1cccc([N+](=O)[O-])c1
inactive: [12] | [19] | [2] | [13] | [20] | [14] | [15] | [3] | [16] | [4] | [17] | [5] | [18] | [6] | [7] | [8] | [9] | [10]

O=C(CS)Nc1ccccc1
active: [12] 11.9 µM | [19] 21.1 µM | [2] 18.8 µM | [18] 15.1 µM [inconclusive] | [8] 21.1 µM
inactive: [5] | [6] | [7] | [9] | [11]

CC(=O)c1cccc([N+](=O)[O-])c1
inactive: [1] | [13] | [3] | [4] | [17] | [5] | [18] | [6] | [7] | [8] | [9] | [10] | [11]

O=[N+]([O-])c1ccc2[nH]ncc2c1
inactive: [1] | [2] | [13] | [3] | [4] | [17] | [5] | [18] | [6] | [7] | [8] | [9] | [10] | [11]
